# PubChem BioAssay (EPA / NIEHS)
# Active and inactive are the calls of the source. The calls were made as follows: active = hit-call score of the fitted dose curve at least 0.9, where 1 is the maximum; inactive = score below 0.9.
# Columns and labels:
# [1] = ATG_E_Box_CIS: Attagene CIS-FACTORIAL HepG2 Assay for human Enhancer Box (E-box) (AID 2282936); details: HepG2 E-box cis-reporter transcription, actives raise or lower the signal
# Outline: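 HepG2 cells transiently transfected with multiplexed cis-element reporter units, dosed 24 h; reporter mRNA quantified by RT-PCR, 6-FAM labelling, HpaI digestion and capillary electrophoresis. E-box (USF1) signal fitted bidirectionally vs DMSO.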
# [2] = ATG_M_61_CIS: Attagene CIS-FACTORIAL HepG2 Assay for M61 Transcription Factor (Internal Marker) (AID 2282937); details: HepG2 Attagene CIS-FACTORIAL M61 internal marker reporter; actives raise or lower the signal
# Outline: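 Using transiently transfected HepG2 liver cells, reporter transcript levels were assessed 24 h post-dosing by RT-PCR and capillary electrophoresis. Changes in either direction were fitted relative to DMSO controls.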
# [3] = ATG_EGR_CIS: Attagene CIS-FACTORIAL HepG2 Assay for human Early Growth Response 1 (EGR1) (AID 2282938); details: HepG2 Attagene CIS-FACTORIAL EGR reporter mRNA; actives raise or lower the signal
# Outline: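 Fluorescent capillary-electrophoresis signal of reporter cDNA fragments serves as read-out. HepG2 cells bear transiently transfected cis-promoter reporter units and are exposed 24 h; gain- or loss-of-signal is fitted against DMSO.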
# [4] = ATG_M_19_CIS: Attagene CIS-FACTORIAL HepG2 Assay for M19 Transcription Factor (Internal Marker) (AID 2282939); details: HepG2 Attagene CIS-FACTORIAL M19 internal marker reporter; actives raise or lower the signal
# Outline: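 In this multiplexed cell assay, transiently transfected HepG2 reporter units report endogenous transcription-factor activity; after 24 hours of treatment, labelled reporter cDNA fragments are quantified by capillary electrophoresis and fitted bidirectionally against DMSO.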
# [5] = ATG_Ets_CIS: Attagene CIS-FACTORIAL HepG2 Assay for human Erythroblast Transformation Specific (ETS) (AID 2282941); details: HepG2 ETS cis-reporter transcription, actives raise or lower the signal
# Outline: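 HepG2 cells transiently transfected with cis-promoter reporter transcription units were dosed for 24 h; reporter mRNA was measured by RT-PCR, 6-FAM primer extension, HpaI digestion and capillary electrophoresis, with bidirectional fitting against DMSO baseline.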
# [6] = target: Hepatocyte nuclear factor 3-beta (Homo sapiens) (UniProt Q9Y261); experiment: ATG_FoxA2_CIS: Attagene CIS-FACTORIAL HepG2 Assay for human Forkhead box A2 (FOXA2) (AID 2282942); details: HepG2 cis-reporter transcription factor activity, 24 h; actives raise or lower the signal
# Sequence of Hepatocyte nuclear factor 3-beta (Homo sapiens) (Q9Y261 whole entry, looked up, the tested form may be a part): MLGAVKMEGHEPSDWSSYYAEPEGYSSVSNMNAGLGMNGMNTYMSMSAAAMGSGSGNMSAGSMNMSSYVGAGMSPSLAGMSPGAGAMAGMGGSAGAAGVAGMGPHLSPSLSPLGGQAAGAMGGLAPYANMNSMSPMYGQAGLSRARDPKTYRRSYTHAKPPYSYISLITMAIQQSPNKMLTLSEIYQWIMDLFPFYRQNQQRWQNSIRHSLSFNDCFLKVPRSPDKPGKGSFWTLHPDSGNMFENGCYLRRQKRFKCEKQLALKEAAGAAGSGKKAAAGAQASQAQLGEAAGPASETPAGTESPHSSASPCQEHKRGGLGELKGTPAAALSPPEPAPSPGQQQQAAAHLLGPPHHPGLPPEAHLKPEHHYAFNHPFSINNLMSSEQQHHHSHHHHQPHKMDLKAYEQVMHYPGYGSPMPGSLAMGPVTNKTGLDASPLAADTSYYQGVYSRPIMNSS
# Outline: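 Fluorescence signal of reporter cDNA fragments, separated by capillary electrophoresis, reflects endogenous transcription factor activity in transfected HepG2 after 24 h. Both increases and decreases fitted against DMSO.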
# [7] = ATG_FoxO_CIS: Attagene CIS-FACTORIAL HepG2 Assay for human Forkhead box O (FoxO) (AID 2282943); details: HepG2 Attagene cis-reporter, FoxO element, mRNA; actives raise or lower the signal
# Outline: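 HepG2 cells transiently transfected with cis-element-driven reporter units report endogenous FoxO activity. After 24 h chemical exposure, reporter mRNA quantified by RT-PCR, fluorescent labeling, HpaI digestion and capillary electrophoresis; bidirectional fit versus DMSO.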
# [8] = ATG_GATA_CIS: Attagene CIS-FACTORIAL HepG2 Assay for human GATA Binding Protein (AID 2282944); details: HepG2 GATA cis-element reporter, Attagene multiplex mRNA; actives raise or lower the signal
# Outline: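 Measures endogenous transcription factor-driven reporter mRNA in HepG2 cells transiently carrying cis-regulated constructs. 24 h dosing; RNA via oligo(dT) reverse transcription, PCR, HpaI digestion, capillary electrophoresis; fitted relative to DMSO.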
# [9] = ATG_GLI_CIS: Attagene CIS-FACTORIAL HepG2 Assay for human Zinc Finger Protein GLI1 (AID 2282945); details: HepG2, Attagene cis-factorial reporter mRNA, GLI element; actives raise or lower the signal
# Outline: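 Transiently transfected HepG2 cells report endogenous transcription factor activity via cis-element-driven reporter units. After 24 h compound exposure, reporter mRNA was measured by RT-PCR with capillary electrophoresis; bidirectional fitting against DMSO baseline.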
# [10] = target: Bile acid receptor (Homo sapiens) (UniProt Q96RI1); experiment: ATG_IR1_CIS: Attagene CIS-FACTORIAL HepG2 Assay for human Nuclear Receptor Subfamily 1 Group H Member 4 (NR1H4), IR1 submotif (AID 2282946); details: IR1 reporter transcription, actives raise or lower the signal
# Sequence of Bile acid receptor (Homo sapiens) (Q96RI1 whole entry, looked up): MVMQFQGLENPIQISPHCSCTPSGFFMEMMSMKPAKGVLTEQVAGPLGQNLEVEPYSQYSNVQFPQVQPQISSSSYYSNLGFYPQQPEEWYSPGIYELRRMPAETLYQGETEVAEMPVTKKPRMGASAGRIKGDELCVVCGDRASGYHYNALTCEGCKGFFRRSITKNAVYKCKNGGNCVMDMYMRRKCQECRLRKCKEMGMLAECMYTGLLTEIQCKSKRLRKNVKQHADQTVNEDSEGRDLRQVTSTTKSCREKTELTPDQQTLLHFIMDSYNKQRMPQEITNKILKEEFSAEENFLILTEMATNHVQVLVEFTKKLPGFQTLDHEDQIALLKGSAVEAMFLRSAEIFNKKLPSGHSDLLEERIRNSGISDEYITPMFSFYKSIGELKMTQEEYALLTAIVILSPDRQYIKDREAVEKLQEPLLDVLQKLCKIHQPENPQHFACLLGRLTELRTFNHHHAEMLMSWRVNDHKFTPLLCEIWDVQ
# Outline: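 HepG2 cells transiently transfected with multiple cis-promoter-driven reporter units to measure endogenous transcription factor activity; 24 h exposure. Reporter mRNA read by RT-PCR, FAM labelling, HpaI digestion and capillary electrophoresis. Bidirectional fit versus DMSO.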
# [11] = ATG_GRE_CIS: Attagene CIS-FACTORIAL HepG2 Assay for human Glucocorticoid Response Elements (GRE) (AID 2282947); details: HepG2 GRE cis-reporter, Attagene multiplex mRNA; actives raise or lower the signal
# Outline: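 Transiently transfected HepG2 cells carrying GRE cis-reporter units (endogenous TF activity) dosed 24 h; reporter mRNA quantified by RT-PCR, 6-FAM labelling, HpaI digestion and capillary electrophoresis. Bidirectional fit versus DMSO baseline.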
# [12] = ATG_ISRE_CIS: Attagene CIS-FACTORIAL HepG2 Assay for human Interferon Regulatory Factor 1 (IRF1) binding to an Interferon-Stimulated Response Element (ISRE) (AID 2282948); details: HepG2 ISRE cis-reporter (Attagene), mRNA transcription readout; actives raise or lower the signal
# Outline: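 HepG2 cells transiently transfected with multiplexed cis-promoter reporter units; after 24 h compound exposure, reporter mRNA quantified by RT-PCR, FAM labelling, HpaI digestion and capillary electrophoresis. Bidirectional fit versus DMSO baseline.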
# [13] = ATG_M_32_CIS: Attagene CIS-FACTORIAL HepG2 Assay for M32 Transcription Factor (Internal Marker) (AID 2282949); details: HepG2 Attagene cis-factorial M32 reporter, mRNA; actives raise or lower the signal;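 also: background control marker of the multiplexed CIS panel rather than a real target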
# Outline: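 HepG2 cells transiently transfected with multiplexed cis-regulated reporter units, dosed 24 h. Reporter mRNA quantified by RT-PCR, 6-FAM labelling, HpaI digestion and capillary electrophoresis; bidirectional fit vs DMSO.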
# [14] = ATG_M_06_CIS: Attagene CIS-FACTORIAL HepG2 Assay for M06 Transcription Factor (Internal Marker) (AID 2282950); details: HepG2 Attagene CIS-FACTORIAL M06 internal marker reporter; actives raise or lower the signal
# Outline: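 One of many multiplexed endpoints: HepG2 reporter mRNA after 24 h dosing, detected by RT-PCR and capillary electrophoresis fluorescence; gain or loss of signal analysed against DMSO.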
# [15] = target: Hypoxia-inducible factor 1-alpha (Homo sapiens) (UniProt Q16665); experiment: ATG_HIF1a_CIS: Attagene CIS-FACTORIAL HepG2 Assay for human Hypoxia Inducible Factor 1 (HIF1A) (AID 2282951); details: HepG2 Attagene cis-factorial HIF1a reporter transcription; actives raise or lower the signal
# Sequence of Hypoxia-inducible factor 1-alpha (Homo sapiens) (Q16665 whole entry, looked up): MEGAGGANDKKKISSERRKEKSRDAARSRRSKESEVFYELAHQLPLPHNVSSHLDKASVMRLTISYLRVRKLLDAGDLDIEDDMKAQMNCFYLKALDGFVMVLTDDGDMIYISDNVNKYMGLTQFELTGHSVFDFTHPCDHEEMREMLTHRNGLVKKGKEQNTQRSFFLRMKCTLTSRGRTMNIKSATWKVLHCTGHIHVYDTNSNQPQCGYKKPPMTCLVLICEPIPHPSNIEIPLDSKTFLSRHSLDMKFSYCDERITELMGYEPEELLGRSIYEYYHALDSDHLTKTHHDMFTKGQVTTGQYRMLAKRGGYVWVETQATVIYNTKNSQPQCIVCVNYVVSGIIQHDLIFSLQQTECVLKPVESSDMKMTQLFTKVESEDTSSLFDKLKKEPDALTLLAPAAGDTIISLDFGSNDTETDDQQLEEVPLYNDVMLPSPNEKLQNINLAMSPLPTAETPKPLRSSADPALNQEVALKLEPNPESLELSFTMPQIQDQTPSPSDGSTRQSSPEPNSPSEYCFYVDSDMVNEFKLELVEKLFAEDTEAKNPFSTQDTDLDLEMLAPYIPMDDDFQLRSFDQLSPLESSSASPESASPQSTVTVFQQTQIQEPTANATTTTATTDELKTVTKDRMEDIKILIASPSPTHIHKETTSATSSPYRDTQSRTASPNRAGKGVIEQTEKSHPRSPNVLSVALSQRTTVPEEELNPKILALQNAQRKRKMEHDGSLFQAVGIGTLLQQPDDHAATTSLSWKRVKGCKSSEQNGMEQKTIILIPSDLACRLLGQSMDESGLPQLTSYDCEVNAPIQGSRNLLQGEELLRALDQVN
# Outline: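 Endogenous-TF cis reporter readout, human HepG2 cells, 24 h incubation; mRNA detected via RT-PCR and capillary electrophoresis fluorescence; DMSO-normalised bidirectional fitting.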
# [16] = target: Hepatocyte nuclear factor 6 (Homo sapiens) (UniProt Q9UBC0); experiment: ATG_HNF6_CIS: Attagene CIS-FACTORIAL HepG2 Assay for human Hepatocyte Nuclear Factor 6 (HNF6) (AID 2282952); details: HepG2 Attagene cis-factorial HNF6 reporter transcription; actives raise or lower the signal
# Sequence of Hepatocyte nuclear factor 6 (Homo sapiens) (Q9UBC0 whole entry, looked up): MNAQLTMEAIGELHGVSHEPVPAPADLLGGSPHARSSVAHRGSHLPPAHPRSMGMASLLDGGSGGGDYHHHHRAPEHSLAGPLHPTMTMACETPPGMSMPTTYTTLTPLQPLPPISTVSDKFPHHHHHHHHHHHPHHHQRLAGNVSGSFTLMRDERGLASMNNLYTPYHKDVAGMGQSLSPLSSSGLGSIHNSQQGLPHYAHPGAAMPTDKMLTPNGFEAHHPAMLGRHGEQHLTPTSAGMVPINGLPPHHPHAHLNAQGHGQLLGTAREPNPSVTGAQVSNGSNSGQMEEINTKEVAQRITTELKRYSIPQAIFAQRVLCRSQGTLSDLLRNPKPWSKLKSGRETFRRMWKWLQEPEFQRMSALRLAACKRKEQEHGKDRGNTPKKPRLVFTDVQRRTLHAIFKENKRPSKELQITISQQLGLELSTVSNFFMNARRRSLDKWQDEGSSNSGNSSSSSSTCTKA
# Outline: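 Multiplexed mRNA reporter assay in transfected HepG2; 24 h dosing; RT-PCR plus capillary electrophoresis fluorescence; DMSO-referenced bidirectional curve fitting.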
# [17] = ATG_MRE_CIS: Attagene CIS-FACTORIAL HepG2 Assay for human Metal Responsive Element (MRE) (AID 2282954); details: HepG2 MRE cis-reporter transcription, Attagene multiplex; actives raise or lower the signal
# Outline: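 HepG2 cells transiently transfected with cis-element-driven reporter units; mRNA measured 24 h after dosing. Reporter transcripts quantified by RT-PCR, FAM labelling, HpaI digestion and capillary electrophoresis; bidirectional fit versus DMSO.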
# [18] = ATG_PBREM_CIS: Attagene CIS-FACTORIAL HepG2 Assay for human Phenobarbital-responsive Enhancer Module (PBREM) (AID 2282955); details: HepG2 PBREM cis-reporter, Attagene multiplexed transcription; actives raise or lower the signal
# Outline: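 Readout: reporter mRNA, fluorescent RT-PCR fragments separated by capillary electrophoresis. System: HepG2 transiently transfected with cis-regulated reporter units. Exposure: 24 h. Analysis: bidirectional, DMSO baseline.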
# [19] = target: Heat shock factor protein 1 (Homo sapiens) (UniProt Q00613); experiment: ATG_HSE_CIS: Attagene CIS-FACTORIAL HepG2 Assay for human Heat Shock Transcription Factor 1 (HSE) (AID 2282953); details: HepG2 HSE cis-reporter, Attagene RNA transcription; actives raise or lower the signal
# Sequence of Heat shock factor protein 1 (Homo sapiens) (Q00613 whole entry, looked up): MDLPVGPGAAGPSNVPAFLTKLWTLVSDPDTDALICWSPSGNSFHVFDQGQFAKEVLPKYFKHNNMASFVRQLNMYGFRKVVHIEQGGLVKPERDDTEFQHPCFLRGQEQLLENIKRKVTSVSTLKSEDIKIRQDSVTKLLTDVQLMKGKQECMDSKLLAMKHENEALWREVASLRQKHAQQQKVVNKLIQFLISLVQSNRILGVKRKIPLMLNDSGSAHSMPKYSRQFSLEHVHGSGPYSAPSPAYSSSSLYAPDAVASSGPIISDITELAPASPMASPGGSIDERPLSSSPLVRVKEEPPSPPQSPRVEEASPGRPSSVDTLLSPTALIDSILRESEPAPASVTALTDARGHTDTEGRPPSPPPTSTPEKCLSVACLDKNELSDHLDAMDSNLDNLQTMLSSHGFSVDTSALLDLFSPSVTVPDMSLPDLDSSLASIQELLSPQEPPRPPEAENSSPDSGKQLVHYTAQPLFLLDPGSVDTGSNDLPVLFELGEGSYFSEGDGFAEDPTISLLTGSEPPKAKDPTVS
# Outline: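 Using HepG2 with transfected cis-driven reporter constructs, compound effects on endogenous factor activity are scored as reporter mRNA change at 24 h. Detection: RT-PCR, HpaI digestion, capillary electrophoresis; bidirectional fitting to DMSO.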
compound,measurement,setting,value
CC(=O)CC(=O)Nc1ccc(C)cc1C,outcome,[1],inactive
same,outcome,[2],inactive
same,outcome,[3],inactive
same,outcome,[4],inactive
same,outcome,[5],inactive
same,outcome,[6],inactive
same,outcome,[7],inactive
same,outcome,[8],inactive
same,outcome,[9],inactive
same,outcome,[10],inactive
same,outcome,[11],inactive
same,outcome,[12],inactive
same,outcome,[13],inactive
same,outcome,[14],inactive
same,outcome,[15],inactive
same,outcome,[16],inactive
same,outcome,[17],inactive
same,outcome,[18],inactive
C[C@H]1C[C@@H](O)CC(C)(C)C1,outcome,[1],inactive
same,outcome,[2],inactive
same,outcome,[3],inactive
same,outcome,[4],inactive
same,outcome,[5],inactive
same,outcome,[6],inactive
same,outcome,[7],inactive
same,outcome,[8],inactive
same,outcome,[9],inactive
same,outcome,[10],inactive
same,outcome,[11],inactive
same,outcome,[12],inactive
same,outcome,[13],inactive
same,outcome,[14],inactive
same,outcome,[16],inactive
same,outcome,[17],inactive
same,outcome,[18],inactive
CC[N+](C)(CC)CC,outcome,[1],inactive
same,outcome,[2],inactive
same,outcome,[3],inactive
same,outcome,[4],inactive
same,outcome,[5],inactive
same,outcome,[6],inactive
same,outcome,[7],inactive
same,outcome,[8],inactive
same,outcome,[9],inactive
same,outcome,[10],inactive
same,outcome,[11],inactive
same,outcome,[12],inactive
same,outcome,[13],inactive
same,outcome,[14],inactive
same,outcome,[16],inactive
same,outcome,[19],inactive
same,outcome,[17],inactive
same,outcome,[18],inactive
NCc1ccco1,outcome,[1],inactive
same,outcome,[2],inactive
same,outcome,[3],inactive
same,outcome,[4],inactive
same,outcome,[5],inactive
same,outcome,[6],inactive
same,outcome,[7],inactive
same,outcome,[8],inactive
same,outcome,[9],inactive
same,outcome,[10],inactive
same,outcome,[11],inactive
same,outcome,[12],inactive
same,outcome,[13],inactive
same,outcome,[14],inactive
same,outcome,[16],inactive
same,outcome,[19],inactive
same,outcome,[17],inactive
same,outcome,[18],inactive
CCCCCCCCCCCCN1CCCCCC1=O,AC50,[1],16.3 µM (active)
same,outcome,[2],inactive
same,outcome,[3],inactive
same,outcome,[4],inactive
same,outcome,[5],inactive
same,outcome,[6],inactive
same,outcome,[7],inactive
same,outcome,[8],inactive
same,outcome,[9],inactive
same,outcome,[10],inactive
same,outcome,[11],inactive
same,outcome,[12],inactive
same,outcome,[13],inactive
same,outcome,[14],inactive
same,outcome,[15],inactive
same,outcome,[16],inactive
same,outcome,[17],inactive
same,AC50,[18],9.68 µM (active)
COC(=O)c1ccc(OC)cc1,outcome,[1],inactive
same,outcome,[2],inactive
same,outcome,[3],inactive
same,outcome,[4],inactive
same,outcome,[5],inactive
same,outcome,[6],inactive
same,outcome,[7],inactive
same,outcome,[8],inactive
same,outcome,[9],inactive
same,outcome,[10],inactive
same,outcome,[11],inactive
same,outcome,[12],inactive
same,outcome,[13],inactive
same,outcome,[14],inactive
same,outcome,[16],inactive
same,outcome,[19],inactive
same,outcome,[17],inactive
same,outcome,[18],inactive
Nc1ccccc1[N+](=O)[O-],outcome,[1],inactive
same,outcome,[2],inactive
same,outcome,[3],inactive
same,outcome,[4],inactive
same,outcome,[5],inactive
same,outcome,[6],inactive
same,outcome,[7],inactive
same,outcome,[8],inactive
same,outcome,[9],inactive
same,outcome,[10],inactive
same,outcome,[11],inactive
same,outcome,[13],inactive
same,outcome,[14],inactive
same,outcome,[15],inactive
same,outcome,[16],inactive
same,outcome,[19],inactive
same,outcome,[17],inactive
